Assay outcomes: PubChem BioAssay, National Center for Advancing Translational Sciences (NCATS)
This is a sample that favours compounds with a hit; in the whole collection about 0.52% have one here.
Vif-A3G inh: qHTS for Inhibitors of Vif-A3G Interactions: qHTS; DNA dC->dU-editing enzyme APOBEC-3G (Homo sapiens), Q9HC16; HeLa A3G-eYFP + Vif (tagged APOBEC3G with the HIV-1 protein that degrades it), YFP fluorescence, overnight; Potency, µM (series often up to 46.1 µM), without a hit: top-dose activity, negative = active, usual class: inhibitors; 410,000 compounds, 0.076% hits; further: on the % scale 0 is the no-effect control and ±100 the full control effect; nearly all actives have a fitted effect of over 60% in size
Target sequence (Q9HC16 whole entry, looked up): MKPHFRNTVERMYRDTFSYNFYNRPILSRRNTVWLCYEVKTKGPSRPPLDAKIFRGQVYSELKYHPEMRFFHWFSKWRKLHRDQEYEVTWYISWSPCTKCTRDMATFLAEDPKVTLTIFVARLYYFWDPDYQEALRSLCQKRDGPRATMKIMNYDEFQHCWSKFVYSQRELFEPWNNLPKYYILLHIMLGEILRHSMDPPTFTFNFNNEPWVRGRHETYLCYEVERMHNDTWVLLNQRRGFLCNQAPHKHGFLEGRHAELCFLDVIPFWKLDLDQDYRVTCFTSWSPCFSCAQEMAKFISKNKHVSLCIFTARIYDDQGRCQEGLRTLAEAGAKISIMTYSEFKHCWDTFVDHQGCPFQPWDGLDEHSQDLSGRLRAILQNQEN
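HeLa cells stably expressing Vif and C-terminally eYFP-tagged A3G, seeded overnight at 37 deg C, then exposed to compound by pintool overnight at 37 deg C. Rise in yellow fluorescence (Ex 488/Em 500-530, Acumen) marks blocked Vif-driven A3G degradation.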
PINK1 expr mod: A Quantitative High throughput Screen to Identify Chemical Modulators of PINK1 Expression. PINK1 immunofluorescence, high-content cytometry, 24 h. Potency, µM (doses to about 76.6 µM), for inactives: at the highest dose activation (PINK1 increase), usual class: activators. 410,000 compounds, 0.2% hits; active means well fitted activation curve with a large enough effect; inconclusive means small, poorly fitted or top-dose-only effect; cell line not stated here; further: % of control where 0% means no effect; nearly all actives have a fitted effect of over 65% in size
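Cells are seeded, rested 12 hours, then given compound at five concentrations or DMSO for 24 hours. After fixation, blocking and antibody staining, PINK1 amount and mitochondrial localization are scored; CCCP serves as control.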
Vif-A3F inh: qHTS for Inhibitors of Vif-A3F Interactions: qHTS. HeLa A3F-eYFP + Vif (tagged APOBEC3F with the HIV-1 protein that degrades it), YFP fluorescence increase. Potency, µM (top dose mostly 46.1 µM), for the others: top-dose activity, negative = active. 390,000 compounds, 0.2% hits. AID 602313, 2012; further: % of control where 0% means no effect; nearly all actives have a fitted effect of over 65% in size
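HeLa cells stably expressing Vif plus C-terminally eYFP-tagged A3F were seeded, incubated overnight at 37 deg C, dosed with compound, incubated overnight again at 37 deg C. Yellow fluorescence (Ex 488/Em 500-530) reported blocked Vif-mediated A3F-eYFP degradation.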
Epigenetic reg: Quantitative High-Throughput Screen for Regulators of Epigenetic Control; 280,000 compounds, 0.2% hits; murine LDR cells, GFP reporter derepression, 30 h; AID 1865, 2009; Potency, µM (highest dose often 53.9 µM), inactives show at the highest dose GFP activation, hits mostly activators; further: % of control where 0% means no effect; nearly all actives have a fitted effect of over 60% in size
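Readout is the number of GFP-expressing murine LDR cells, counted by cytometry following washing. Cells were treated with compound for 30 h at 37 C; the stably integrated CMV-GFP locus is normally silent.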
Numbers without * were called inactive; u = inconclusive; x = not tested or not shown; ! = a repeat was not active; [ ] = remark or other dose. Unless noted, the call rests on the fitted dose curve; in most records, active means well fitted curve in the direction sought with a large enough effect; inconclusive means small, poorly fitted or top-dose-only effect, or another doubt; inactive means no such curve, though single readings can be large; an effect the other way counts as inactive or inconclusive. Potency means the concentration at half of the fitted maximal effect.

SMILES	Vif-A3G inh	PINK1 expr mod	Vif-A3F inh	Epigenetic reg
COc1ccc(-c2cc(C(F)(F)F)c(C#N)c(SCC(=O)Nc3ccccc3F)n2)cc1	-5%	-1%	1%	3%
Cc1cc(C)cc(CC(Cc2nc3ccccc3[nH]2)c2nc3ccccc3[nH]2)c1 (stereo unspecified)	0%	16µM*	-2%	0%
CCOC(=O)N1CCN(Cc2ccc3c(c2)CN(C(=O)c2cc(-c4ccccc4)on2)CCO3)CC1	x	0%	x	x
CCCCCCN1C[C@H](O)[C@@H](n2cc(-c3ccc(F)cc3)nn2)C[C@@H]1c1ccc(Cl)cc1	-11%	16µM*	u	x
CCOc1ccc(NC(=O)c2cc(=O)c3ccc(C)c(C)c3o2)cc1	-7%	2%	u	20µM*
Nc1[nH]c2cc([N+](=O)[O-])ccc2c1-c1ccccn1	u	9%	10µM*	x
N#C/C(=C\c1ccc(-c2ccccc2C(=O)O)o1)c1nc2ccccc2[nH]1	-9%	2%	22µM*!	0%
CC(C)c1c(C(=O)NCC2(N3CCCCC3)CCCC2)cnn1-c1nccc(-c2ccco2)n1	x	0%	x	x
Cc1ccc2c3c(c(SCC(=O)Nc4nonc4C)nc2c1)CCCC3	-1%	10µM*	0%	3%
Cc1c(/C=N/NC(=O)c2ccccc2O)c2ccccn2c1C(=O)c1ccc(F)cc1	-3%	28µM*	-37%	-2%
COc1ccc(CCNC(=O)c2cnn(-c3nccc(-c4cccs4)n3)c2C)cc1OC	x	1%	x	x
O=C(Oc1cccc2cccnc12)c1ccco1	u	-1%	-7%	u
NNC(=O)c1oc2nc(-c3ccccc3)cc(-c3ccccc3)c2c1N	-7%	1%	u	x
Cc1ccnc(NC(=O)Nc2ccc3c(c2)N(C)C(=O)CS3)c1	u	u	25µM*	0%
COc1ccccc1N=C1NC(=O)/C(=C/c2ccc(N(C)C)cc2)S1	4µM*	3%	8.9µM*	x
COc1ccc(-c2c3c(nc4sc(C(=O)Nc5ccc(Cl)cc5)c(N)c24)CC(C)(C)CC3=O)cc1	x	3%	x	0%
COC(=O)c1cc(CNC(=O)c2cccc(F)c2)cc(NC(=O)c2ccccc2OC)c1	x	-1%	x	x
CSc1nsc(/C=C/Nc2ccc(F)cc2F)c1C#N	u	6%	u	4µM*
CCN1/C(=C\C=C(C(C)=O)C(C)=O)Sc2ccccc21	22µM*	u	22µM*	1%
COc1ccc(-c2cc(C(F)(F)F)c(C#N)c(SCC(=O)Nc3nc(C)co3)n2)cc1	-1%	8.9µM*	u	-1%
Cc1cc(C)c2nc3sc(C(=O)N4CCOCC4)c(N)c3cc2c1	u	2%	u	u
COc1ccccc1CN1CCCC(n2cc(C(=O)N3CCCCC3)nn2)C1 (stereo unspecified)	x	1%	x	x
O=[N+]([O-])c1ccc(/C=C/C2=NN(c3ccccc3)C(c3ccco3)C2)o1 (stereo unspecified)	u	14%	u	13µM*
CN1CCN(Cc2cc(Cl)c3cccnc3c2OC(=O)c2cccs2)CC1	-1%	-3%	u	3.5µM*
CCOC(=O)N1CCc2c(sc3c2c(=O)n(-c2ccc(CC)cc2)c(=O)n3CC(=O)c2ccc(F)cc2)C1	-3%	3%	1%	2%
SMILES	Vif-A3G inh	PINK1 expr mod	Vif-A3F inh	Epigenetic reg
CC(C)(O)C#Cc1ccc(C(=O)NCCN2Cc3ccccc3OC(c3ccccc3F)C2)o1 (stereo unspecified)	x	-1%	x	x
CC(C)OC(=O)c1cc(C(=O)c2cc(Br)ccc2O)coc1=N	-20%	0%	u	u
Cc1ccc2nc(/C(C#N)=C/c3ccc(-c4ccccc4C(=O)O)o3)[nH]c2c1	u	0%	11µM*	x
Fc1ccc(NC(=S)Nc2nccs2)cc1	-1%	3%	u	15%
Cc1csc2ncnc(NNC(=O)c3ccc(Cl)cc3)c12	1%	2%	4%	35µM*
Cc1nc(NCc2ccc3nsnc3c2)sc1-c1ccn(C)n1	x	2%	x	x
